The values below come from PubChem BioAssay (NCATS).

Values without a mark were called inactive. The rule behind the calls is not given here.
Potency is the fitted concentration of half-maximal effect.

This assay relates to HIV-1 nucleocapsid protein NCp7 (binding to TG oligonucleotide). In words: HIV Nucleocapsid (AID 346).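 Note: potency is for inhibitors that block NC binding and lower polarization.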 The note with it: HIV-1 NC / fluorescein-TGTGTGTG probe, fluorescence polarization. An outline of the steps:
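Inhibition of nucleocapsid binding to single-stranded 5'-TGTGTGTG probe (10 nM) was measured by fluorescence polarization after 1 hr at room temperature with 100 nM protein under high-salt, zinc-containing, reducing conditions.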
`CNc1ncncc1-c1ccccc1C`: the Potency is more than 20 µM.
Next, `O=C(Nc1cccc(F)c1)N1CCCC2(CCN(C(=O)c3csnn3)CC2)C1`: more than 20 µM.
Next, `N#CCCn1c(=O)c(-c2cc(F)cc(F)c2)nc2cnc(Oc3cccc(Cl)c3)nc21`: more than 20 µM; `COc1ccc(-c2nc3cnc(N4CCN(C)CC4)nc3n(C)c2=O)cc1`: more than 20 µM.
`CN1CCN(c2ncc3nc(CCc4ccccc4)c(=O)n(CCC#N)c3n2)CC1`: the Potency was more than 20 µM.
As for `N#Cc1cccc(NC(=O)N2CCCC3(CCN(C(=O)c4cc(C(F)(F)F)cc(C(F)(F)F)c4)CC3)C2)c1`, the figure is more than 20 µM; as for `O=C(c1cnccn1)N1CCC2(CCCN(Cc3nccs3)C2)CC1`, more than 20 µM.
Next, `COCC(=O)N1CCC2(CCN(Cc3ccccc3OC)CC2)CC1`: more than 20 µM.
